“And” between values parts separate entries of the source, which are not always exact repeats. Equal values may be shown once. Unmarked numbers belong to inactive results. Results filed as inconclusive are left out. Where a call stands in place of a potency, no number is given. The source made the active and inactive calls. Unless noted, calls follow the shape of the dose curve; as a rule, active = well fitted curve in the direction sought with a large enough effect in the repeat runs; inconclusive = weak or mixed curves; inactive = no such curve, though single readings can be large; an effect the other way counts as inactive or inconclusive.
How the values were obtained:
[1] = qHTS assay to identify small molecule antagonists of the glucocorticoid receptor (GR) signaling pathway - cell viability counter screen (AID 720693); also: nearly all actives have a fitted effect of over 55% in size
[2] = qHTS assay for identifying genotoxic compounds that show differential cytotoxicity against isogenic chicken DT40 cell lines with known DNA damage response pathways - wild type cell line (AID 743012); also: nearly all actives have a fitted effect of over 60% in size; also: potency is read from the fitted curve at half-maximal effect
Outline: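 Cells (DT40 wild type, 300/well) are treated with DMSO-dissolved compounds after a ~0.5 h pre-incubation and kept 40 h at 37 C/5% CO2. Viability is then measured by CellTiter-Glo luminescence following 30 min at room temperature.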

[3] = qHTS assay for identifying genotoxic compounds that show differential cytotoxicity against isogenic chicken DT40 cell lines with known DNA damage response pathways - Rev3 mutant cell line (AID 743014); also: nearly all actives have a fitted effect of over 55% in size; also: potency is read from the fitted curve at half-maximal effect
[4] = qHTS assay for identifying genotoxic compounds that show differential cytotoxicity against isogenic chicken DT40 cell lines with known DNA damage response pathways - Rad54/Ku70 mutant cell line (AID 743015); also: nearly all actives have a fitted effect of over 60% in size; also: potency is read from the fitted curve at half-maximal effect
[5] = qHTS assay to identify small molecule antagonists of the androgen receptor (AR) signaling pathway - cell viability counter screen (AID 743033; also: nearly all actives have a fitted effect of over 45% in size)
[6] = qHTS assay to identify small molecule antagonists of the androgen receptor (AR) signaling pathway using the MDA cell line - cell viability counter screen (AID 743041; also: nearly all actives have a fitted effect of over 45% in size)
Outline: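 MDA-kb2 AR-luc cells (MMTV-luciferase, AR/GR responsive) treated with compounds plus R1881 agonist for 16 h at 37C. CellTiter-Fluor added at 15.5 h; fluorescence read after 30 min in the same wells.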

[7] = qHTS assay to identify small molecule antagonists of the thyroid receptor (TR) signaling pathway - cell viability counter screen (AID 743064); also: nearly all actives have a fitted effect of over 50% in size; also: potency is read from the fitted curve at half-maximal effect
Outline: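 Plate GH3.TRE-Luc cells; incubate 4 h at 37 °C; add compound, then T3 to 1 nM final; incubate 23.5 h; add CellTiter-Fluor; incubate 30 min at 37 °C, 5% CO2; read fluorescence.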

[8] = target: Androgen receptor (Homo sapiens) (UniProt P10275); assay: qHTS assay to identify small molecule antagonists of the androgen receptor (AR) signaling pathway (AID 743035; active = well fitted inhibition curve with a large enough effect in the signal ratio in the repeat runs, not every such curve was filed as active; the % refers to the signal ratio)
Outline: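 Antagonism is scored as loss of R1881-driven beta-lactamase reporter expression in HEK293 cells carrying the reporter under a UAS element, after 16 h co-treatment at 37C and a 2 h room-temperature FRET substrate read.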

[9] = target: Androgen receptor (Homo sapiens) (UniProt P10275); assay: qHTS assay to identify small molecule agonists of the androgen receptor (AR) signaling pathway using the MDA cell line (AID 743040; also: nearly all actives have a fitted effect of over 20% in size)
Outline: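 MDA-kb2 breast carcinoma cells carrying MMTV-luciferase (responsive to AR and GR), plated 5 h then treated 16 h with compounds at 37C, 0% CO2. Read-out was ONE-Glo luminescence after 30 min at room temperature.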

[10] = target: Androgen receptor (Homo sapiens) (UniProt P10275); assay: qHTS assay to identify small molecule agonists of the androgen receptor (AR) signaling pathway (AID 743036; active = well fitted activation curve with a large enough effect in the signal ratio in the repeat runs, with a control signal flat, not every such curve was filed as active; the % refers to the signal ratio)
Outline: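 Reporter line: GeneBLAzer AR-UAS-bla-GripTite (HEK293). Steps: plate cells, 4 h rest, add compounds, 16 h at 37C, add LiveBLAzer B/G substrate, 2 h at RT, read fluorescence.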

Sequence of Androgen receptor (Homo sapiens) (P10275 whole entry, looked up): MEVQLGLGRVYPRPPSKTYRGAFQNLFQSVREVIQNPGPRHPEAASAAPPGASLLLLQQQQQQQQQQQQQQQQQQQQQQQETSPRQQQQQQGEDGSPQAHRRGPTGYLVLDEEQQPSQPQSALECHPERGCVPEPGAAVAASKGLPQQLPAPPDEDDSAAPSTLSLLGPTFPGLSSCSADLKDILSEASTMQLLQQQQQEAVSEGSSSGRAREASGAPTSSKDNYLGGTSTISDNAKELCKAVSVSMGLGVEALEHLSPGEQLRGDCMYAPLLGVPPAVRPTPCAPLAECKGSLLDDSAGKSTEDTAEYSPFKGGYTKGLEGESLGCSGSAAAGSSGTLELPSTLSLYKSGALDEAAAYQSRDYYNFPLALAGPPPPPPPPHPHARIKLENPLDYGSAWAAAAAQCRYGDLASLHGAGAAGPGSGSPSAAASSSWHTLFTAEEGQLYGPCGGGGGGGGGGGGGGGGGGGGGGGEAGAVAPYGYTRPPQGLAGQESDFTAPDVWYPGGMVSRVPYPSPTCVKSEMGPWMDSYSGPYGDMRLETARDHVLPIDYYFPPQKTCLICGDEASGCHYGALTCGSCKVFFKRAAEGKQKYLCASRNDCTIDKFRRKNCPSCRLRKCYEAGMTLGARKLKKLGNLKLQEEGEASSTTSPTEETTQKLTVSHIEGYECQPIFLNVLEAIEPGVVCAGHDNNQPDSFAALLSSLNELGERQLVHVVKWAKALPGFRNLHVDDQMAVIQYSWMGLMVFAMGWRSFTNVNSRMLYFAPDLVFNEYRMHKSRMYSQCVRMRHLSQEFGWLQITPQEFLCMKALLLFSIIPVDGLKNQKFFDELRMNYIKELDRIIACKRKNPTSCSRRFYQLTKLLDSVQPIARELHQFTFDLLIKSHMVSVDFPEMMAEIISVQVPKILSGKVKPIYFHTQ

SMILES | outcome [1] | Potency [2] | Potency [3] | Potency [4] | outcome [5] | Potency [6] | Potency [7] | Potency [8] | Potency [9] | outcome [10]
CN1CCN(c2cc3c(nn2)Oc2ccccc2N3C)CC1 | inactive | inactive | inactive | inactive | inactive | inactive | inactive |  |  | 
O=C(O)CNC(=O)c1ccccc1 | inactive | inactive | inactive | inactive | inactive | inactive | inactive |  |  | 
O=Cc1cccc(Br)c1 | inactive | inactive | inactive | inactive | inactive | inactive | inactive |  |  | 
C=COC(=O)C(C)(CC)CCC(C)C (stereo not given) | inactive | inactive | inactive | inactive | inactive | inactive | inactive |  |  | 
CCN1CCOCC1 | inactive | inactive | inactive | inactive | inactive | inactive | inactive |  |  | 
C=CN1CCCCCC1=O | inactive | inactive | inactive | inactive | inactive |  | inactive |  |  | 
CCOc1ccc2nc(S(N)(=O)=O)sc2c1 | inactive | inactive | inactive | inactive | inactive | inactive | inactive |  |  | 
C[N+]1(CC2COC(c3ccccc3)(c3ccccc3)O2)CCCCC1 (stereo not given) | inactive | 26.6 µM (active) | 29.8 µM (active) | 26.6 µM (active) | inactive | inactive | inactive |  |  | 
O=C(O)Cc1csc(-c2ccc(Cl)cc2)n1 | inactive | inactive | inactive | inactive |  | inactive | inactive | inactive | inactive | 
CCC1C(=O)OCC1Cc1cncn1C (stereo not given) | inactive | inactive | inactive | inactive | inactive | inactive | inactive |  |  | 
CN(C)CCN(C)CCN(C)C | inactive | inactive | inactive | inactive | inactive | inactive | inactive |  |  | 
CC(=O)C1CCCCC1=O (stereo not given) | inactive | inactive | inactive | inactive | inactive | inactive | inactive |  |  | 
CCCCCCC#CC(=O)OC | inactive | inactive | inactive | inactive | inactive | inactive | inactive |  |  | 
CCN(C=O)CC | inactive | inactive | inactive | inactive | inactive | inactive | inactive |  |  | 
Nc1ccn([C@@H]2O[C@H](CO)[C@@H](O)C2O)c(=O)n1 (stereo not given in full) | inactive | 298 nM (active) and 193 nM (active) | 266 nM (active) and 172 nM (active) | 376 nM (active) and 172 nM (active) | inactive | inactive | 531 nM (active) and 486 nM (active) |  |  | 
NO | inactive | inactive | inactive | inactive | inactive | inactive | inactive |  |  | 

SMILES | outcome [1] | Potency [2] | Potency [3] | Potency [4] | outcome [5] | Potency [6] | Potency [7] | Potency [8] | Potency [9] | outcome [10]
CCCCCCCCCCCCSC | inactive | inactive | 61.1 µM (active) | inactive | inactive | inactive | inactive |  |  | 
C=CCOCC(O)CO (stereo not given) | inactive | inactive | inactive | inactive | inactive | inactive | inactive |  |  | 
O=C1CCCCCCCCCCCCCCO1 | inactive | inactive | inactive | inactive | inactive | inactive | inactive |  |  | 
NC(=O)Cc1cccc2ccccc12 | inactive | inactive | inactive | inactive | inactive | inactive | inactive |  |  | 
O=C1NC(=O)C2CC=CCC12 (stereo not given) | inactive | inactive | inactive | inactive | inactive | inactive | inactive |  |  | 
CCN[C@@H]1C[C@H](N)[C@@H](OC2OC(CN)=CCC2N)[C@H](O)[C@H]1O[C@H]1OC[C@](C)(O)[C@H](NC)[C@H]1O (stereo not given in full) | inactive | inactive |  | inactive | inactive | inactive | inactive |  |  | 
CC(N)C12CC3CC(CC(C3)C1)C2 (stereo not given) | inactive | inactive |  | inactive | inactive | inactive | inactive |  |  | 
C=CC(C)(CCC=C(C)C)OC(=O)CC (stereo not given) | inactive | inactive |  | inactive | inactive | inactive | inactive |  |  | 
C[C@H]1C[C@H]2[C@@H]3CCC4=CC(=O)C=C[C@]4(C)[C@H]3C(=O)C[C@]2(C)[C@@]1(O)C(=O)CO | inactive | inactive |  | inactive | inactive | inactive | inactive |  |  | 
O=C(O)CC(C(=O)O)S(=O)(=O)O (stereo not given) | inactive | 68.6 µM (active) | 61.1 µM (active) |  | inactive | inactive | inactive |  |  | 
Cc1nc2ccc(CN(C)c3ccc(C(=O)N[C@@H](CCC(=O)O)C(=O)O)s3)cc2c(=O)[nH]1 | inactive |  | 2.7 nM (active) and 5.3 nM (active) | 2.1 nM (active) and 4.2 nM (active) | inactive | inactive | inactive | inactive | inactive | inactive
CNC(=O)Nc1ccc(Cl)c(Cl)c1 | inactive | inactive |  |  | inactive | inactive | inactive |  | inactive | inactive
OCCCCCO | inactive | inactive |  | inactive | inactive | inactive | inactive |  |  | 
C[N+]12CCC(CC1)C(OC(=O)C(O)(c1ccccc1)c1ccccc1)C2 (stereo not given) | inactive | inactive |  | inactive | inactive | inactive | inactive |  |  | 
CC(C)COC(=O)c1ccc(N)cc1 | inactive |  | inactive | inactive | inactive | inactive |  |  |  | 

— PubChem BioAssay (Tox21)
